PubChem BioAssay AID463173 (ICCB-Longwood Screening Facility, Harvard Medical School, 2010)
The whole screen tested about 52,000 compounds, of which about 4,300 (8.3%) were called active. The entries come from a sample that favours actives as a whole. Values without a mark were called inactive. No stated cut-off is given here; in the data, active means survival mostly below about 52% (no sharp cut-off); inactive means mostly above about 56%.

test system: DeltatarO mutant; experiment: S. aureus survival, RN4220 and DeltatarO strains – OD600, teichoic acid synthesis inhibitors, primary screen (AID 463173); conditions: S. aureus RN4220 wild type/DeltatarO growth, OD600, 18 h, active compounds read low, screened at 18.75 µg/mL (by protocol)

| Compound | survival |
| --- | --- |
| CCn1cc(CNC(=O)c2cc(-c3ccc(C)c(C)c3)nc3ccccc23)c(C)n1 | 123% |
| COc1ccc(NC(=O)CCc2nnc3n(Cc4ccc(C)cc4)c(=O)c4ccccc4n23)cc1 | 59% |
| CCNC(=O)Cc1ccc(NC(=O)N2CCCCc3ccccc32)cc1 | 74% |
| CCC(Sc1nccn1C)C(=O)Nc1cc(C)on1 (stereo unspecified) | 90% |
| COc1ccc(OC)c(Nc2ncc3c(n2)CCN(Cc2cc(OC)c(OC)c(OC)c2)C3)c1 | 81% |
| O=C(CCCn1c(=O)c2sccc2n(Cc2cccc(Cl)c2)c1=O)NCc1ccc2c(c1)OCO2 | 64% |
| Cc1cccc(-n2c3nc(=O)n(C)c(=O)c-3cc3ccc(Cl)cc32)c1C | 81% |
| CC(C)c1noc(-c2ccccc2OCC(=O)Nc2ccc([N+](=O)[O-])cc2)n1 | 61% |
| O=S(=O)(c1cc(Br)c(Br)s1)N1CCN(c2ccccc2)CC1 | 72% |
| CC(C)(C)C(=O)OCc1cc(=O)n2nc(C3CCCCC3)sc2n1 | 80% |
| COc1ccc(CNC(=O)c2ccc(CN3C(=O)C(C)=C(c4ccc(C)cc4)S3(=O)=O)cc2)cc1 | 89% |
| CC1=C(c2ccc(C)c(C)c2)S(=O)(=O)N=C1N1CCC(C(=O)N2CCC(C(N)=O)CC2)CC1 | -2% (active) |
| Cc1ccc2nc(Cl)c3cc(C(=O)N(C)C4CCCCC4)sc3c2c1 | 46% |
| Cc1ccc(CNc2ccc(-c3nc(-c4ccncc4)no3)cc2[N+](=O)[O-])cc1 | 39% (active) |
| COc1ccccc1NC(=O)N(Cc1nnc2n1CCCCC2)c1ccc(F)cc1 | 91% |
| COc1ccc(C2=CC(c3ccccc3F)n3ncc(C(=O)Nc4ccc(C)cc4)c3N2)cc1 (stereo unspecified) | 107% |
| Cc1scc(CN2CCN(c3ccc(F)cc3)CC2)c1C | 64% |
| CC(C)c1ccc2oc(-c3cccc(NC(=O)c4ccc5c(c4)OCCO5)c3)nc2c1 | 28% (active) |
| CCOc1ccc(NC(=O)NCc2cccn2Cc2ccccc2)cc1 | 72% |

| Compound | survival |
| --- | --- |
| CCOc1ccc(OCC)c(NC(=O)c2cnc(SC)nc2-c2ccccc2)c1 | 32% (active) |
| Cc1cc(=O)n(Cc2ccccc2)c2c1c(C)nn2-c1ccccc1 | 89% |
| CCc1cccc(NC(=O)CN2c3ccccc3S(=O)(=O)c3ccccc32)c1 | 72% |
| CCOC(=O)c1cc2c(=O)n3ccccc3nc2n(Cc2ccco2)c1=NC(=O)c1cccc(C)c1 | 33% (active) |
| CCCc1cc(=O)n2[nH]c(NCc3c(F)cccc3Cl)nc2n1 | 86% |
| Cc1oc(-c2ccc(Cl)cc2)nc1CN1CCCC(C(=O)NCCc2ccc(Cl)cc2)C1 (stereo unspecified) | 54% |
| CC(=O)c1ccc(N2CCN(S(=O)(=O)c3ccc(-c4cc(C(F)(F)F)on4)s3)CC2)cc1 | 96% |
| CCN1CCN(c2cc(C)c3cc(NC(=O)/C=C/c4cccc(Cl)c4)ccc3n2)CC1 | 44% (active) |
| COc1ccc(NC(=O)CSc2c3c(nc4ccc(Cl)cc24)CCCC3)cc1Cl | 55% |
| O=C(NCc1ccccc1)c1ccc2c(c1)CCN2S(=O)(=O)c1ccccc1 | 36% (active) |
| CSc1ccc(CCNC(=O)C2CCN(c3ncnc4c3nc3n4CCCCC3)CC2)cc1 | 79% |
| C=CCNc1nc(-c2ccccc2)cs1 | 97% |
| NC(=O)CSc1nnc(COc2cccc3ccccc23)o1 | 89% |
| COc1ccc(CNC(=O)C(C)n2nc(C)c3sc4ccccc4c3c2=O)cc1OC (stereo unspecified) | 67% |
| O=C(NCc1cccc(F)c1)c1cccc(NC(=O)c2nsc3ccccc23)c1 | 85% |
| O=C(NCc1cccs1)C1CCN(C(=O)N2CCOc3ccccc32)CC1 | 107% |
| CCCC(=O)Nc1ccc(NC(=O)c2sc3ccccc3c2Cl)cc1 | 109% |
| O=C(Nc1ccc2oc(-c3cccnc3)nc2c1)c1ccc(-c2cccc(Cl)c2)o1 | 50% |
| CCOC(=O)c1ccc(NC(=O)CC2Sc3ccc(C(F)(F)F)cc3NC2=O)cc1 (stereo unspecified) | 78% |

| Compound | survival |
| --- | --- |
| CCOc1ccc(-c2nnc(SCC(=O)NCc3ccc(C)cc3)nc2-c2ccc(OCC)cc2)cc1 | 106% |
| CCSc1ncc(Cl)c(C(=O)N2CCN(c3ccccc3OC)CC2)n1 | 76% |
| Cc1ccc2c(c1)c(=O)c1ccccc1n2CCCC(=O)Nc1ccc(Cl)cc1C | 45% (active) |
| O=C(Nc1ccc(N2CCN(CCOc3ccc(Cl)cc3)CC2)c(C(=O)O)c1)c1ccc(F)cc1 | 20% (active) |
| COc1ccc(CCNC(=O)CCCn2c(=O)c3ccccc3n(Cc3ccccc3C#N)c2=O)cc1OC | 87% (active) |
| Cc1cc(C)n(CCCO)c(=O)c1C#N | 86% |
| CC1=C(C(=O)OC2CCCCCC2)C(c2ccc(Cl)cc2Cl)CC(=O)N1 (stereo unspecified) | 81% |
| CCCN(CCC)CCCNC(=O)c1cn(CC)c2ccc(S(=O)(=O)N(C)C3CCCCC3)cc2c1=O | 94% |
| CCc1ccc(-n2nc(CO)c(C(=O)NCc3cccnc3)n2)cc1 | 51% |
| COc1ccc(CC(=O)NCC(c2ccc(Cl)cc2)N2CCOCC2)cc1 (stereo unspecified) | 71% |
| CCc1ccc(N2C(=O)CSC23C(=O)N(Cc2cccc(F)c2)c2ccccc23)cc1 (stereo unspecified) | 124% |
| CCOc1ccc(CNS(=O)(=O)c2ccc3[nH]c(=O)ccc3c2)cc1 | 85% |
| CC(=O)N1CCc2cc(Br)cc(S(=O)(=O)CCC(=O)N3CCN(c4ccccc4Cl)CC3)c21 | 61% |
| CCOCCCNC(=O)c1c[nH]c2ccc(S(=O)(=O)Nc3cccc(Cl)c3C)cc2c1=O | 93% |
| COc1ccc(OC)c(CNC(=O)CCCn2c(=O)c3cccn3c3cccnc32)c1 | 97% |
| CCCCN1C(=O)c2[nH]nc(-c3ccccc3O)c2C1c1ccc(OCc2ccccc2)c(OC)c1 (stereo unspecified) | 35% (active) |
| Cc1ccccc1C(=O)Nc1cccc(OCc2cc(=O)n3c(C)csc3n2)c1 | 96% |
| Cc1cccc(C(=O)Nc2sc3c(c2C(=O)N2CCCCC2)CCC(C)C3)c1 (stereo unspecified) | -6% (active) |
